{
  "source": "the supplement of paper PMC9399229",
  "note": "Counter-ions that a name gives are not always drawn. Over roughly 1,900 compounds, “relative cell viability (CellTiter-Glo), compound plus cabozantinib, relative to the cabozantinib arm (arm median 1.05; reference not stated)” has its median near 1.1; the lowest 2% begin near 0.15. Shown is part of a subset that was picked to be rich in the lowest values.",
  "data": [
    {"tested_on": "Hep3B", "assay": "relative cell viability (CellTiter-Glo), compound plus cabozantinib, relative to the cabozantinib arm (arm median 1.05; reference not stated) (fraction); higher = more viable cells (less growth inhibition)", "settings": "cabozantinib 2 µM; 4 days", "values": [
      {"smiles": "C[C@@H]1O[C@@H](O[C@H]2C[C@@H](O)[C@]3(CO)[C@H]4[C@H](O)C[C@]5(C)[C@@H](C6=CC(=O)OC6)CC[C@]5(O)[C@@H]4CC[C@]3(O)C2)[C@H](O)[C@H](O)[C@H]1O", "note": "[Ouabain]", "relative cell viability": 0.105},
      {"smiles": "CC1(C)CC(O)CC(C)(C)N1[O]", "note": "[Tempol]", "relative cell viability": 1.03},
      {"smiles": "Cc1ccc(-n2nccn2)c(C(=O)N2CCN(c3nc4cc(Cl)ccc4o3)CC[C@H]2C)c1", "note": "[Suvorexant (MK-4305)]", "relative cell viability": 0.987},
      {"smiles": "CCC1=C[C@H]2CN3CCc4c([nH]c5ccccc45)[C@](C(=O)OC)(C2)[C@H]13", "note": "[Catharanthine]", "relative cell viability": 1.06},
      {"smiles": "CCc1c(C(=O)C(N)=O)c2c(OCC(=O)O)cccc2n1Cc1ccccc1", "relative cell viability": 1.05},
      {"smiles": "Cc1sc2c(c1C)C(c1ccc(Cl)cc1)=N[C@@H](CC(=O)Nc1ccc(O)cc1)c1nnc(C)n1-2", "relative cell viability": 0.454},
      {"smiles": "c1ccc2c(c1)Nc1ccccc1S2", "note": "[Phenothiazine]", "relative cell viability": 1.17},
      {"smiles": "CC(=O)Nc1ccc(Cc2ccc(NC(C)=O)cc2)cc1", "relative cell viability": 1.07},
      {"smiles": "CN1[C@@H]2CC[C@H]1C[C@@H](OC(=O)[C@H](CO)c1ccccc1)C2", "note": "[Hyoscyamine]", "relative cell viability": 1.1},
      {"smiles": "C[C@H]1CCC/C=C/[C@@H]2C[C@H](O)C[C@H]2[C@H](O)/C=C/C(=O)O1", "note": "[Brefeldin A]", "relative cell viability": 0.105},
      {"smiles": "C#C[C@]1(O)C=C[C@H]2[C@@H]3CCC4=CC(=O)CC[C@@H]4[C@H]3CC[C@@]21CC", "note": "[Gestodene]", "relative cell viability": 0.965},
      {"smiles": "CN(C)CCc1ccc(O)cc1", "note": "[Hordenine]", "relative cell viability": 1.11},
      {"smiles": "CN(C)Cc1c[nH]c2ccccc12", "note": "[Gramine]", "relative cell viability": 1.06},
      {"smiles": "Cc1cc2c(C(C)C)c(O)c(O)c(C=O)c2c(O)c1-c1c(C)cc2c(C(C)C)c(O)c(O)c(C=O)c2c1O", "note": "[Gossypol]", "relative cell viability": 1.15},
      {"smiles": "CC(C)=CCC[C@]1(C)C=Cc2c(O)c3c(c(CC=C(C)C)c2O1)O[C@]12C(=C[C@@H]4C[C@H]1C(C)(C)O[C@@]2(C/C=C(/C)C(=O)O)C4=O)C3=O", "note": "[Gambogic Acid]", "relative cell viability": 0.118},
      {"smiles": "NCC(=O)O.[C-]#[O+].[C-]#[O+].[C-]#[O+].[Cl][Ru]", "relative cell viability": 0.978},
      {"smiles": "CCC1(c2cccc(O)c2)CCCCN(C)C1", "note": "(stereo not given) [Meptazinol HCl]", "relative cell viability": 1.13},
      {"smiles": "CC(=O)O[C@H]1C[C@@H]2CC[C@@H]3[C@H](CC[C@@]4(C)[C@H]3C[C@H]([N+]3(C)CCCCC3)[C@@H]4OC(C)=O)[C@@]2(C)C[C@@H]1[N+]1(C)CCCCC1", "note": "[Pancuronium dibromide]", "relative cell viability": 1.06},
      {"smiles": "[O-][n+]1ccccc1[S-].[O-][n+]1ccccc1[S-].[Zn+2]", "note": "[Zinc Pyrithione]", "relative cell viability": 0.0184},
      {"smiles": "O=C(NCC1CCOCC1)c1cnc(Nc2ccc(Cl)cc2Cl)nc1C(F)(F)F", "relative cell viability": 1.02}
    ]}
  ]
}
